Screening data (PubChem)
KB-V1 MDR tox: kills drug-selected multidrug resistant KB-V1 cells; 3.4% of 400,000 active; KB-V1 MDR cells viability, CellTiter-Glo, 72 h; Potency, µM (top dose mostly 46.1 µM), most hits filed as cytotoxic; also: % is scaled to controls: 0 for no effect and ±100 for the full control effect; nearly all actives have a fitted effect of over 60% in size
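Following 72 h at 37 degrees C with compound, KB-V1 cell viability was read by CellTiter-Glo luminescence, medium being phenol-red-free DMEM plus 10% FBS; concentration-response parameters came from normalized, curve-fitted qHTS data.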
KB-3-1 tox: kills parental KB-3-1 adenocarcinoma cells; KB-3-1 viability, CellTiter-Glo ATP luminescence, 72 h; Potency, µM (top dose mostly 46.1 µM), actives largely listed as cytotoxic; 1.4% of 400,000 active; also: % is scaled to controls: 0 for no effect and ±100 for the full control effect; nearly all actives have a fitted effect of over 60% in size
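Viability of parental KB-3-1 cells, measured by CellTiter-Glo luminescence, followed a 72 h incubation at 37 °C with pinned compounds in phenol-red-free DMEM containing 10% FBS.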
HT1080-NT tox: kills 2HG-producing HT-1080-NT fibrosarcoma cells; HT-1080-NT fibrosarcoma viability, CellTiter-Glo ATP luminescence, 48 h; Potency, µM (doses to about 46.1 µM), without a hit: at the top dose activity, negative = less viability, most hits filed as cytotoxic; 1.6% of 360,000 active; AID 686970;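 also: NT is the 2HG producing partner of a matched IDH1 knockdown line; 0% = DMSO-treated cells and -100% = media-only wells without cells; nearly all actives have a fitted effect of over 55% in size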
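Viability of the 2HG-overproducing fibrosarcoma line after 48 hours of compound exposure at 37 degrees C was determined by luminescence with CellTiter-Glo, and concentration-effect curves were then fitted and categorized.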
ATXN viability: viability counter-screen for ATXN expression inhibitors. S2 cells (HEK-293 line with an ATXN2-luciferase reporter) viability, CellTiter-Fluor protease fluorescence, 24 h. Potency, µM (titrated, usually from 56.7 µM), most hits filed as cytotoxic. 0.49% of 400,000 active; also: nearly all actives have a fitted effect of over 40% in size
HT1080 IDH1KD tx: HT-1080 IDH1 knockdown cell toxicity (counter line); HT-1080 IDH1 knockdown viability, ATP luminescence, 48 h; Potency, µM (highest dose often 46.1 µM), without a hit: at the highest dose activity, negative = toxicity, usual class: cytotoxic; 2% of 360,000 active; AID 686971;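 also: 0% = DMSO wells and -100% = cell-free medium wells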
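After a 2 h attachment period, IDH1KD HT-1080 cells took pin-transferred compound for 48 h at 37 °C; ATP-based luminescence after 10 min room-temperature reagent incubation reported viability.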
ATXN2 expr inh: inhibitors of ATXN2 expression. 0.72% of 360,000 active. Potency, µM (titrated, usually from 57 µM), for inactives: at the highest dose activity change, negative = inhibition, most hits filed as inhibitors. HEK-293 ATXN2-luciferase reporter, luminescence, 24 h; also: % is scaled to controls: 0 for no effect and ±100 for the full control effect; nearly all actives have a fitted effect of over 55% in size
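ATXN2-luciferase reporter cells (luciferase flanked by upstream and downstream ATXN2 gene portions) were treated 24 h at 37 °C with compounds at up to 57 uM. SteadyGlo luminescence gave expression; GF-AFC fluorescence gave viability.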
Active calls of the source: *; i = inactive; ? = inconclusive; nt = no result given; [ ] = remark or other dose. In the library only some 6.2% were active in any assay of this set; here they are far more common. Calls follow the shape of the dose curve; as a rule, active = well fitted curve in the direction sought with a large enough effect; inconclusive = small, poorly fitted or top-dose-only effect, or another doubt; inactive = no such curve, though single readings can be large; an effect the other way counts as inactive or inconclusive. Potency is read from the fitted curve at half-maximal effect.

SMILES | KB-V1 MDR tox | KB-3-1 tox | HT1080-NT tox | ATXN viability | HT1080 IDH1KD tx | ATXN2 expr inh
C1=CCOCc2cc(ccc2OCCN2CCCC2)Nc2nccc(n2)-c2cccc(c2)OCC1 | nt | nt | nt | nt | nt | 15µM*
C[C@H](O)[C@@H]1CN2CCc3c([nH]c4ccccc34)[C@@H]2C[C@@H]1N(C)C(=O)Nc1cccc2ccccc12 | i | i | -27% | i | -22% | -18%
C=CCn1cc(/C=C/c2cc[n+](C)cc2)c2ccccc21 | i | 4.1µM* | ? | nt | ? | nt
O=c1c2ccccc2sn1-c1ccc(S(=O)(=O)N2CCOCC2)cc1 | i | i | nt | nt | nt | nt
CCOC(=O)c1c(C)n(C)c2ccc(OCC(O)CN3CCC(C)CC3)cc12 (centres undefined) | i | i | -3% | i | -5% | -23%
Cc1ccc2cc(CN(Cc3ccco3)C(=O)c3cccs3)c(=O)[nH]c2c1 | 5.2µM* | ? | 4.6µM* | ? | 5.8µM* | 1%
COC(=O)c1ccccc1COc1cccn2c(N(C)Cc3cccs3)c(C)nc12 | 18µM* | ? | ? | i | ? | 18µM*
COCc1c(C(=O)Nc2ccc(C)c(S(=O)(=O)N3CCOCC3)c2)oc2ccccc12 | 4.6µM* | ? | 6% | i | -2% | 25%
Cc1cc(Cl)ccc1OCC(=O)N/N=C/c1ccc(OC2OC(CO)C(O)C(O)C2O)cc1 (centres undefined) | i | i | -14% | i | -16% | -17%
CCOCCCNC(=O)CN1C(=O)/C(=C\c2ccc(C)cc2)Sc2ccccc21 | 4.6µM* | i | 2% | i | 2% | -2%
Cc1cnc(C(=O)Nc2ccc(OC(F)(F)F)cc2)cn1 | ? | 15µM* | -1% | i | -9% | nt
O=C(Nc1cccnc1)c1cc(-c2cccc(Br)c2)nc2ccccc12 | 10µM* | i | -6% | ? | -2% | -20%
O=C(Nc1nnc(-c2ccncc2)s1)Nc1cccc2ccccc12 | i | i | nt | nt | nt | nt
COC(=O)c1ccccc1NC(=O)Cc1nc(-c2ccc(OC)cc2)no1 | ? | i | nt | nt | nt | nt
COc1ccc(NS(=O)(=O)c2ccc(OC)c(N(C)S(=O)(=O)c3ccc(Cl)cc3)c2)cc1 | ? | i | 14µM* | ? | ? | ?
Cc1cc(/C=C2\SC(=S)NC2=O)c(C)n1-c1ccc(O)cc1 | i | ? | ? | ? | ? | 65%
COc1ccc([N+](=O)[O-])cc1CN1CCN(c2ncc(Cc3ccccc3)cn2)CC1 | 7.3µM* | ? | ? | nt | ? | nt
COc1cccc(C2c3cc4c(cc3OC(NNC(N)=O)C2C)OCO4)c1O (centres undefined) | 4.6µM* | 1.5µM* | 4.6µM* | ? | 6.5µM* | 10%
CCC(CC)NC(=O)Nc1cccc(C)c1C | i | i | 3% | i | -8% | nt
CCc1nc2ccccc2c(C(=O)OCc2nc3ccccc3c(=O)[nH]2)c1C | ? | ? | 10µM* | i | 18µM* | -25%
CC(=O)Nc1ccc(-c2ccnc3c2CC(C(=O)Nc2cccc(C(F)(F)F)c2)O3)cc1 (centres undefined) | 23µM* | ? | ? | ? | 16µM* | ?
CCCCNC(=O)CC(C(=O)N1CCc2ccccc21)n1ccnc1 (centres undefined) | i | i | -1% | i | 10% | -3%
O=C(N/N=C/c1ccc[nH]1)c1cc(-c2cccs2)nc2ccccc12 | ? | ? | ? | i | ? | -8%
Cc1cccc(NC(=O)c2ccc3[nH]c(C)cc(=O)c3c2)c1 | i | i | nt | i | nt | -9%
O=[N+]([O-])c1ccc(N=Nc2ccc(O)c3ccccc23)cc1 | 15µM* | ? | 26µM* | ? | ? | ?
SMILES | KB-V1 MDR tox | KB-3-1 tox | HT1080-NT tox | ATXN viability | HT1080 IDH1KD tx | ATXN2 expr inh
COc1cc2c(c(OC)c1)C(c1ccncc1)CC(=O)N2 (centres undefined) | ? | i | 9% | i | 3% | 3%
Cc1cc(C)cc(NC(=O)CSCc2cc(=O)c3ccc(C)c(C)c3[nH]2)c1 | i | i | nt | i | nt | -2%
COc1ccccc1-c1cc(C(=O)Nc2cc(C)nn2-c2ccccc2)no1 | 6.5µM* | 5.2µM* | ? | ? | 3.2µM* | -15%
COc1ccccc1-c1ccnc(-n2ncc(C(=O)N[C@H]3CCCCNC3=O)c2C2CC2)n1 | nt | nt | nt | i | nt | nt
Cc1ccc(S(=O)(=O)Nc2ccc(O)c3ncccc23)cc1 | ? | i | ? | ? | 13µM* | -29%
Cc1ccc(CN2CCCn3nc(C(=O)NCCc4cccc(C)c4)cc3C2=O)cc1 | i | ? | nt | i | nt | 12%
Cc1ccccc1C(=O)N1CCN(c2ccc(NC(=O)c3ccc([N+](=O)[O-])o3)cc2)CC1 | ? | 5.8µM* | 1.3µM* | ? | 2.6µM* | -28%
Cn1cnc([N+](=O)[O-])c1NC(C)(C)C | ? | i | 21% | i | 10% | -5%
COc1ccccc1NC(=O)COc1ccc(/C=N/NC(=O)CSCc2ccc(Cl)cc2)cc1 | 5.2µM* | i | 11% | i | 14% | -22%
CCSc1oc(-c2ccccc2)nc1S(=O)(=O)c1ccccc1 | i | i | -3% | i | 2% | -7%
O=C(N/N=C(\CC(=O)c1cccs1)C(F)(F)F)c1ccncc1 | ? | i | -16% | i | ? | 55%
CCC(C)C(NC(=O)C1CCC(C)CC1)C(=O)Nc1cc(OC)ccc1OC (centres undefined) | 2.6µM* | i | -27% | i | ? | -13%
Cc1ccc(NC2=CC(=O)C(=O)c3ccccc32)cc1 | 16µM* | ? | 10µM* | ? | 6.3µM* | -28%
C(=Cc1c[nH]c2ccccc12)c1nccc2ccccc12 | ? | ? | ? | i | ? | ?
CCOC(=O)Cc1c(C(=O)OCC)nnc2c(-c3ccccc3)c(C)nn12 | i | i | nt | i | nt | 3%
Cc1cc(C)cc(NC(=O)c2ncn(-c3ccccc3)n2)c1 | i | i | nt | i | nt | 37%
Cc1nc2nc(C)n(CCN3CCOCC3)c(=O)c2c(-c2cccc([N+](=O)[O-])c2)c1C(=O)CCCCCCCCCCN1CCC(c2ccccc2)(c2ccccc2)CC1 | 7.3µM* | ? | ? | nt | 21µM* | ?
COc1ccccc1N(Cc1ccccc1)S(=O)(=O)c1cccc(C(=O)Nc2cc(C)ccn2)c1 | i | 16µM* | -24% | ? | ? | ?
O=C(NCC1Cc2cccc(-c3ncccn3)c2O1)c1cccc(-c2ccccc2F)c1 (centres undefined) | nt | nt | nt | i | nt | nt
Clc1ccc(/C=N/Nc2nnc(-c3ncc[nH]3)c3ccccc23)cc1 | 7.3µM* | i | ? | i | ? | 15%
